# Columns and labels:
# Assay in all cases: yeast three-hybrid, YBZ-1, SC-Leu-His + 0.5 mM 3-AT, 4 days
# Conditions in all cases: tags: N-Gal4 AD-HA kept; label: inside an RPR1-promoter hybrid RNA with tandem MS2 sites; ssRNA
# [1] = molecular target: PUM1 PUF domain R1-RCM (Homo sapiens, UniProt Q14671 828-1176, S863R;R864C;Q867M)
# How it was run: (§1)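 Each repeat of the Pumilio-1 PUF domain was randomized at its three base-contacting residues, and these libraries were co-expressed from a centromeric plasmid with matching RNA elements in strain YBZ-1. After four days on SC-Leu (input) or SC-Leu-His + 0.5 mM 3-AT (selection), the repeat regions were PCR-amplified and Illumina-sequenced. The interaction score compares variant frequency between input and selection as a log change, computed in log2 with a pseudocount of 1 for absent variants.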
# [2] = molecular target: PUM1 PUF domain R3-EFG (Homo sapiens, UniProt Q14671 828-1176, C935E;R936F;Q939G)
# PUM1 PUF domain R3-EFG, sequence (Q14671 828-1176 C935E/R936F/Q939G): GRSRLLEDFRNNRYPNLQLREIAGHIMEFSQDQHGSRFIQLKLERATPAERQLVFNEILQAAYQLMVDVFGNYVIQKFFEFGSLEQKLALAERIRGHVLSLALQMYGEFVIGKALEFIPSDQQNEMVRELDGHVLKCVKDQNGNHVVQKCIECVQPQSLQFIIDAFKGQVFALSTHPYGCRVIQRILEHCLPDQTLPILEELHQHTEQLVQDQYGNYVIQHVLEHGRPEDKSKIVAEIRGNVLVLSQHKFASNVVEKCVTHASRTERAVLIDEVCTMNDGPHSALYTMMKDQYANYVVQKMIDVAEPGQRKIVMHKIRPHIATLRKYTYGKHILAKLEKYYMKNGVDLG
# How it was run: as §1
# [3] = molecular target: PUM1 PUF domain R7-LST (Homo sapiens, UniProt Q14671 828-1176, S1079L;N1080S;E1083T)
# PUM1 PUF domain R7-LST, sequence (Q14671 828-1176 S1079L/N1080S/E1083T): as the sequence (Q14671 828-1176 C935E/R936F/Q939G) above, with E108C, F109R, G112Q, S252L, N253S, E256T counted along it
# How it was run: as §1
# [4] = molecular target: PUM1 PUF domain R2-KCA (Homo sapiens, UniProt Q14671 828-1176, N899K;Y900C;Q903A)
# PUM1 PUF domain R2-KCA, sequence (Q14671 828-1176 N899K/Y900C/Q903A): as the sequence (Q14671 828-1176 C935E/R936F/Q939G) above, with N72K, Y73C, Q76A, E108C, F109R, G112Q counted along it
# How it was run: as §1
# [5] = molecular target: PUM1 PUF domain R2-EWA (Homo sapiens, UniProt Q14671 828-1176, N899E;Y900W;Q903A)
# PUM1 PUF domain R2-EWA, sequence (Q14671 828-1176 N899E/Y900W/Q903A): as the sequence (Q14671 828-1176 C935E/R936F/Q939G) above, with N72E, Y73W, Q76A, E108C, F109R, G112Q counted along it
# How it was run: as §1
# [6] = molecular target: PUM1 PUF domain R5-KHS (Homo sapiens, UniProt Q14671 828-1176, C1007K;R1008H;Q1011S)
# PUM1 PUF domain R5-KHS, sequence (Q14671 828-1176 C1007K/R1008H/Q1011S): as the sequence (Q14671 828-1176 C935E/R936F/Q939G) above, with E108C, F109R, G112Q, C180K, R181H, Q184S counted along it
# How it was run: as §1
# [7] = molecular target: PUM1 PUF domain R5-CGR (Homo sapiens, UniProt Q14671 828-1176, R1008G;Q1011R)
# PUM1 PUF domain R5-CGR, sequence (Q14671 828-1176 R1008G/Q1011R): as the sequence (Q14671 828-1176 C935E/R936F/Q939G) above, with E108C, F109R, G112Q, R181G, Q184R counted along it
# How it was run: as §1
# [8] = molecular target: PUM1 PUF domain R5-NPR (Homo sapiens, UniProt Q14671 828-1176, C1007N;R1008P;Q1011R)
# PUM1 PUF domain R5-NPR, sequence (Q14671 828-1176 C1007N/R1008P/Q1011R): as the sequence (Q14671 828-1176 C935E/R936F/Q939G) above, with E108C, F109R, G112Q, C180N, R181P, Q184R counted along it
# How it was run: as §1
# [9] = molecular target: PUM1 PUF domain R8-FFK (Homo sapiens, UniProt Q14671 828-1176, N1122F;Y1123F;Q1126K)
# PUM1 PUF domain R8-FFK, sequence (Q14671 828-1176 N1122F/Y1123F/Q1126K): as the sequence (Q14671 828-1176 C935E/R936F/Q939G) above, with E108C, F109R, G112Q, N295F, Y296F, Q299K counted along it
# How it was run: as §1
# [10] = molecular target: PUM1 PUF domain R8-TYC (Homo sapiens, UniProt Q14671 828-1176, N1122T;Q1126C)
# PUM1 PUF domain R8-TYC, sequence (Q14671 828-1176 N1122T/Q1126C): as the sequence (Q14671 828-1176 C935E/R936F/Q939G) above, with E108C, F109R, G112Q, N295T, Q299C counted along it
# How it was run: as §1
# [11] = molecular target: PUM1 PUF domain R8-KFG (Homo sapiens, UniProt Q14671 828-1176, N1122K;Y1123F;Q1126G)
# PUM1 PUF domain R8-KFG, sequence (Q14671 828-1176 N1122K/Y1123F/Q1126G): as the sequence (Q14671 828-1176 C935E/R936F/Q939G) above, with E108C, F109R, G112Q, N295K, Y296F, Q299G counted along it
# How it was run: as §1
# [12] = molecular target: PUM1 PUF domain R3-SWL (Homo sapiens, UniProt Q14671 828-1176, C935S;R936W;Q939L)
# PUM1 PUF domain R3-SWL, sequence (Q14671 828-1176 C935S/R936W/Q939L): as the sequence (Q14671 828-1176 C935E/R936F/Q939G) above, with E108S, F109W, G112L counted along it
# How it was run: as §1
# PUM1 PUF domain R1-RCM, sequence (Q14671 828-1176 S863R/R864C/Q867M): as the sequence (Q14671 828-1176 C935E/R936F/Q939G) above, with S36R, R37C, Q40M, E108C, F109R, G112Q counted along it
sequence,measurement,setting,value
GGCUAGAACUAGUGGAUCCCCCGGCGCCCGGCGGCUCGAGCCCGGGUAAGUGUAAAUCGUCUGCAUGCCGCCGGGCGCCAUGCCUGCAGGUCGACUCUAGAAAACAUG,binding signal,[1],2.75 log2 enrichment (interaction score)
GGCUAGAACUAGUGGAUCCCCCGGCGCCCGGCGGCUCGAGCCCGGGUAAGUGUAAGUAGUCUGCAUGCCGCCGGGCGCCAUGCCUGCAGGUCGACUCUAGAAAACAUG,binding signal,[2],4.12 log2 enrichment (interaction score)
GGCUAGAACUAGUGGAUCCCCCGGCGCCCGGCGGCUCGAGCCCGGGUAAGUUUAAAUAGUCUGCAUGCCGCCGGGCGCCAUGCCUGCAGGUCGACUCUAGAAAACAUG,binding signal,[3],3.64 log2 enrichment (interaction score)
GGCUAGAACUAGUGGAUCCCCCGGCGCCCGGCGGCUCGAGCCCGGGUAAGUGUAAAGAGUCUGCAUGCCGCCGGGCGCCAUGCCUGCAGGUCGACUCUAGAAAACAUG,binding signal,[4],3.39 log2 enrichment (interaction score)
same,binding signal,[5],2.1 log2 enrichment (interaction score)
GGCUAGAACUAGUGGAUCCCCCGGCGCCCGGCGGCUCGAGCCCGGGUAAGUGUGAAUAGUCUGCAUGCCGCCGGGCGCCAUGCCUGCAGGUCGACUCUAGAAAACAUG,binding signal,[6],2.1 log2 enrichment (interaction score)
GGCUAGAACUAGUGGAUCCCCCGGCGCCCGGCGGCUCGAGCCCGGGUAAGUGUCAAUAGUCUGCAUGCCGCCGGGCGCCAUGCCUGCAGGUCGACUCUAGAAAACAUG,binding signal,[6],4.98 log2 enrichment (interaction score)
same,binding signal,[7],4.13 log2 enrichment (interaction score)
same,binding signal,[8],4.07 log2 enrichment (interaction score)
GGCUAGAACUAGUGGAUCCCCCGGCGCCCGGCGGCUCGAGCCCGGGUAAGCGUAAAUAGUCUGCAUGCCGCCGGGCGCCAUGCCUGCAGGUCGACUCUAGAAAACAUG,binding signal,[9],3.27 log2 enrichment (interaction score)
same,binding signal,[10],2.53 log2 enrichment (interaction score)
same,binding signal,[11],2.54 log2 enrichment (interaction score)
GGCUAGAACUAGUGGAUCCCCCGGCGCCCGGCGGCUCGAGCCCGGGUAAGUGUAAUUAGUCUGCAUGCCGCCGGGCGCCAUGCCUGCAGGUCGACUCUAGAAAACAUG,binding signal,[2],3.8 log2 enrichment (interaction score)
same,binding signal,[12],1.78 log2 enrichment (interaction score)
